# Screening data: PubChem, National Center for Advancing Translational Sciences (NCATS)
# DRD3 antagonist = qHTS of D3 Dopamine Receptor Antagonist: qHTS; D(3) dopamine receptor (Homo sapiens), P35462; D3R cells, DiscoveRx beta-arrestin luminescence, antagonist mode; active compounds read low; max response, negative = inhibition, %; 360,000 compounds, 2.5% hits; AID 652054, 2013; in the data active = max response below about -50%; inconclusive = no clear call, values can overlap the other calls; note: % is set by controls: 0 for no effect and ±100 for the full control effect
# Target sequence (P35462 whole entry, looked up): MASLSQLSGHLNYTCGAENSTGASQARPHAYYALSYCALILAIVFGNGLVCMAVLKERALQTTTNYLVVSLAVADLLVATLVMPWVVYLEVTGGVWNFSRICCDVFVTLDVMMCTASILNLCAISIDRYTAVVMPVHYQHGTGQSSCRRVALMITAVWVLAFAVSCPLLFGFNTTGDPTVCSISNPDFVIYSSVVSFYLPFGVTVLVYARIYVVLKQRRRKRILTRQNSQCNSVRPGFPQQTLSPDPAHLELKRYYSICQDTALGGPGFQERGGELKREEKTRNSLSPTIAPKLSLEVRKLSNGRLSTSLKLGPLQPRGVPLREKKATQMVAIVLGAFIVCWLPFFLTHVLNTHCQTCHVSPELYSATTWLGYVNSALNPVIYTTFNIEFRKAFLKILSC
#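 Cells expressing the human receptor were seeded at 1500 cells/well, incubated overnight at 37 degrees C in 5% CO2, then exposed to library compounds with dopamine controls for 90 minutes at 37 degrees C before luminescent detection.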
# DRD3 agonist = qHTS of D3 Dopamine Receptor Agonist: qHTS; D(3) dopamine receptor (Homo sapiens), P35462; 410,000 compounds, 0.58% hits; max activation, %; D3R DiscoveRx beta-arrestin cells, luminescence, 90 min; in the data active = max activation above about 30%; note: 0% is about no effect
#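 Agonist mode: compounds and dopamine controls were applied to plated cells for 90 min at 37 degrees C after an overnight attachment at 1500 cells/well. Luminescent read-out followed 30 - 60 minutes at room temperature with DiscoveRx detection reagent.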
# Nrf2 activator = qHTS of Nrf2 Activators; AREc32 ARE-luciferase reporter (MCF7-derived line), luminescence, 24 h; Potency, µM (series often up to 46.1 µM), for the others: at the highest dose activation, usual class: activators; 410,000 compounds, 0.31% hits; note: potency is the fitted concentration of half-maximal effect; % of control where 0% means no effect; nearly all actives have a fitted effect of over 65% in size
#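 ARE-driven firefly luciferase activity in AREc32 cells measured after a 24 hr compound exposure at 37 deg C, using Steady-Glo reagent and a 30 min room-temperature hold.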
# GRP78 ERSR act = qHTS for Inducers of the Endoplasmic Reticulum Stress Response (ERSR) in Human Glioma: qHTS | U87-MG GRP78 promoter luciferase reporter, 16 h | Potency, µM, for inactives: at the top dose activation, hits mostly activators | 420,000 compounds, 0.02% hits | AID 602332, 2012; note: potency is the fitted concentration of half-maximal effect; series mostly up to about 76 µM; % of control where 0% means no effect; nearly all actives have a fitted effect of over 35% in size
#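 ERSR induction read as luciferase luminescence (Bright-Glo, 10 min at room temperature) in stably transfected human U87-MG glioma cells exposed to compounds for 16 h, using GRP78 as sensor.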
# Numbers without * were called inactive; ? = inconclusive; · = not tested or not shown; [ ] = dose if it differs, or a comment. Compounds with a hit are over-represented: about 3% of the library has one in this group of screens. Unless noted, calls come from the whole dose curve; as a rule, active = well fitted curve in the direction sought with a large enough effect; inconclusive = small, poorly fitted or top-dose-only effect, or another doubt; inactive = no such curve, though single readings can be large; an effect the other way counts as inactive or inconclusive.
SMILES,DRD3 antagonist,DRD3 agonist,Nrf2 activator,GRP78 ERSR act
O=C(Nc1ccc(N2CCN(C(=O)c3ccccc3)CC2)cc1)c1ccc([N+](=O)[O-])o1,-56.2*,-15.9,?,-14.5%
CCOC(=O)CSc1nc2ccccc2n2cnnc12,-51.5*,-8.7,2.8%,-2.8%
COc1ccc(CN2CCOc3ccc(CN4CCCCC4CO)cc3C2)c(OC)c1 (configuration not stated),·,·,·,-2.4%
COc1ccc([C@H]2C[C@@H](n3cc(-c4ccc(F)cc4)nn3)[C@H](O)CN2C(=O)c2cccs2)cc1,-3.6,3.3,6.0%,-4.0%
CC[C@H]1OC(=O)[C@H](C)[C@@H](O[C@H]2C[C@@](C)(OC)[C@@H](O)[C@H](C)O2)[C@H](C)[C@@H](O[C@@H]2O[C@H](C)C[C@H](N(C)C)[C@H]2O)[C@](C)(O)C[C@H](C)C(=NOCOCCOC)[C@H](C)[C@@H](O)[C@]1(C)O,·,·,·,-3.4%
Cc1ccc(/C=N/n2c(-c3ccccc3)csc2=S)cc1,·,-14.7,·,-1.7%
CN1CCN(C2=Cc3cc(Cl)ccc3Sc3cc(F)ccc32)CC1,-8.4,-19.5,-0.8%,-17.4%
COc1ccc(/C(C)=N/Nc2nccnc2Cl)cc1,?,-9.4,13.7%,-1.4%
COC(=O)C1=CC(C(=O)c2cccs2)=NN(c2ccc(OC)cc2)C1C(=O)OC (configuration not stated),-55.9*,-8.4,0.6%,2.9%
CC(=O)N1CCc2cc(CNS(=O)(=O)c3ccccc3C(F)(F)F)ccc21,·,61.1*,-0.3%,4.8%
COc1ccc(C(OCC(O)CNCCc2ccccc2)c2ccc(OC)cc2)cc1 (configuration not stated),-57.9*,-34.4,4.5%,-4.8%
COC(=O)c1ccc(N2CCCCC2)c(NS(=O)(=O)c2ccc(C)cc2)c1,-14.9,-15.8,5.0%,-0.5%
O=[N+]([O-])c1ccc(S(=O)(=O)c2cccc(C(F)(F)F)c2)nc1,-126.4*,-32.7,-3.0%,-14.1%
COc1cc(C=O)ccc1OCCOc1ccccc1[N+](=O)[O-],-61.7*,-1.9,12.6µM*,4.9%
COc1ccc(C(CNC(=O)c2cccc(NS(=O)(=O)c3ccccc3)c2)N2CCCC2)cc1 (configuration not stated),-88.0*,-2.0,3.2%,1.2%
Cc1ccccc1C(=O)N1CCN(c2ccc(NC(=O)c3cccnc3)cc2)CC1,-28.7,-5.2,-0.3%,-1.7%
Cc1nc2ccn(Cc3ccco3)c(=O)c2cc1C(=O)Nc1ccc(F)cc1,·,-0.9,12.6µM*,-4.0%
CC(=O)N(/N=C1\Sc2ccccc2C1=O)c1ccccc1,-58.6*,-2.5,?,3.7%
COc1ccccc1CN1CCC2(CC1)c1ccccc1[C@@H](NC(=O)c1ccco1)[C@@H]2OC,·,·,·,-4.0%
O=C(C#Cc1ccccc1)c1ccco1,-99.6*,-27.1,-1.9%,-18.8%
COC(=O)NC(=S)Nc1ccc(Oc2ccc(Cl)cc2)c(Cl)c1,?,-57.2,-0.2%,-1.8%
O=C(N/N=C/C=C/c1ccco1)c1ccccc1Cl,-26.7,14.2,11.2µM*,5.8%
C[C@H](CO)N1C[C@H](C)[C@@H](CN(C)CC2CCCCC2)Oc2ccc(NC(=O)Cn3cnnn3)cc2C1=O,11.6,34.6*,-0.1%,-1.6%
Cc1ccc2c(c1)CN(CCNC(=O)c1cccc(Cn3cccn3)c1)CC(C)O2 (configuration not stated),·,·,·,-1.0%
CN1CCN(CCCNC(=O)C2CC(=O)N(C3CCCCC3)C2)CC1 (configuration not stated),15.5,4.1,-1.1%,-4.3%
SMILES,DRD3 antagonist,DRD3 agonist,Nrf2 activator,GRP78 ERSR act
Cc1cnc(-n2ncc(C(=O)NCCc3ccccn3)c2C)nc1-c1ccc(F)cc1,·,·,·,-2.1%
CC(=O)NCCNC(=O)c1cnn(-c2nccc(-c3cc(C)sc3C)n2)c1C,·,·,·,-5.6%
Cn1c(SCC2CCCO2)nnc1C1CCN(Cc2ccco2)CC1 (configuration not stated),·,·,·,-4.5%
Cc1ccc(C2CC(=O)C(C=NCCN3CCN(C(=S)Nc4ccc(F)cc4)CC3)=C(O)C2)cc1 (configuration not stated),-11.3,-5.4,-0.9%,-5.6%
CCOC(=O)C(=C1Nc2ccccc2N1)n1c(-c2ccco2)nc2ccccc21,-54.2*,-10.4,6.8%,·
O=C(CC(c1ccccc1)c1ccccc1O)NCCN1CCOCC1 (configuration not stated),-54.9*,-3.6,0.0%,-5.9%
COc1ccc(O)c(C(=O)N2CCC3(CC2)c2ccccc2[C@@H](NC(=O)c2ccccn2)[C@@H]3OC)c1,·,·,·,-5.2%
Cc1oc(-c2ccc(Cl)cc2)nc1CN1CCC(C(=O)N2CCN(Cc3ccccc3)CC2)CC1,-77.3*,-6.2,4.5%,-1.3%
CC(NC(=O)c1ccco1)c1nnc2n1CCN(Cc1ccc(N3CCCC3)cc1)CC2 (configuration not stated),·,·,·,-6.3%
Cn1c(/C(C#N)=C(\O)c2cccc(F)c2)nc2ccccc21,-50.7*,0.4,?,-5.9%
COc1ccc(OC)c(NC(=O)CCn2cccn2)c1,·,5.7,-1.2%,-2.1%
CCOc1ccccc1NC(=O)CN1Cc2ccccc2C1=O,·,-1.8,-0.1%,-2.1%
O=C(N/N=C/c1c[nH]c2ccccc12)c1cc(-c2ccccc2)n[nH]1,9.7,-5.5,3.2%,-3.8%
COc1ccc(CN2CCN(C3CCSCC3)CC2CCO)c(C)c1C (configuration not stated),-64.3*,-23.9,2.9%,-4.3%
CCOC(=O)c1cc(OC(=O)c2ccc(OC)c(OC)c2)n(-c2ccccc2)n1,·,7.1,-0.8%,3.2%
CC(/C=N/Nc1nc(N2CCCCC2)nc(N2CCCCC2)n1)=C\c1ccccc1,-18.1,39.3*,0.1%,-2.0%
CCOc1ccccc1CN1CCN(CCCc2ccccc2)CC1CCO (configuration not stated),-73.5*,-20.7,-0.6%,-3.7%
OC1(c2cccnc2)CCN(Cc2ccc3c(c2)CN(Cc2cccc(C(F)(F)F)c2)CCO3)CC1,·,·,·,-3.1%
COc1cccc(CCNc2ncnc3sc(C(=O)N4CCOCC4)c(C)c23)c1,·,·,·,-2.5%
CCN(CC)C(=O)NC1CCCCCCC1,9.6,-0.7,-0.7%,1.7%
O=S1(=O)CC(N2CCN(CC3CC3)CC2)CN1Cc1ccc(F)cc1 (configuration not stated),-8.7,-8.5,-0.1%,-2.1%
O=[N+]([O-])c1cccc(CN2CCCCCC2)c1,-55.0*,-25.3,2.4%[9.22 µM],-7.7%
COc1ccc(-c2ccnc3nc(-n4cccc4)nn23)cc1,8.5,0.1,0.6%,-6.6%
O=C(O)c1cccc(NC(=S)NC(=O)c2cncc(Br)c2)c1,-62.5*,-11.3,0.3%,-2.1%
CC(C)C[C@H]1CNC(=S)N1CC1CCN(CC2CCCC2)CC1,?,-45.0,-0.5%,3.6%
O=C(CCn1c(=O)c2cccn2c2cccnc21)Nc1ccccc1Br,·,6.1,7.3%,1.3%
CC(C)(C)[C@H]1CCC(=O)N(CCSc2ccc(Br)cc2)CC1,·,·,·,12.3%
O=[N+]([O-])c1ccc(S(=O)(=O)NN=C2CCCCC2)cc1,-51.9*,-12.8,2.6%,-2.1%
COc1cccc(NC(=O)C2(C)CCCN2C(=O)C(C)C)c1OC (configuration not stated),6.9,75.4*,-0.3%[9.22 µM],-2.2%
